This passage reports GFP signal change (wild-type ribosome), OD600 change and RFP signal change results from PubChem BioAssay AID720706 (Broad Institute, 2013).

The whole screen tested about 350,000 compounds, of which about 5,500 (1.6%) were called active.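 Rule for the calls: active = significant combined selectivity score with lowered wild-type GFP, culture density cut under 30%, mutant RFP and density less affected; inactive = any of these conditions unmet.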 The full list was thinned out, with actives kept by preference.

A short description of the experiment: reduced GFP signal of wild-type E. coli, primary screen, bacterial rRNA inhibitor project, GFP/RFP fluorescence, OD600, single point (AID 720706). The settings on record: E. coli WT GFP vs humanized-ribosome RFP mutants, 24 h; GFP signal change (wild-type ribosome): stronger effect = lower value, DMSO median 0, no signal -100; OD600 change: measured here: OD600 growth, DMSO median 0, no signal -100; RFP signal change: measured here: RFP humanized mutant strains, DMSO median 0, no signal -100, concentration not given here.
Turning to `C[C@@H](C(=O)N(C)C[C@H]1OCc2ccccc2-c2c(n(C)c3ccccc23)C(=O)N([C@@H](C)CO)C[C@@H]1C)c1ccccc1`, the GFP signal change (wild-type ribosome) was -2.7% (inactive), the OD600 change is -4.37% and the RFP signal change was 3.17%.

Regarding `Cc1cc(C(=O)Nc2ccc3c(c2)C(=O)N(C)[C@@H]2CC[C@H](CC(=O)NC4CCCC4)O[C@@H]2CO3)no1`, the GFP signal change (wild-type ribosome) was 1.76% (inactive), the OD600 change was 5.25% and the RFP signal change was 2.11%.

`O=C(NC1CCCC1)[C@@H]1[C@@H](CO)[C@@H]2Cn3c(ccc(-c4ccc(F)cc4)c3=O)[C@H]1N2Cc1cocn1`: the GFP signal change (wild-type ribosome) was -0.879% (inactive), the OD600 change worked out at 4.54% and the RFP signal change is -1.31%.

For the molecule `CCc1ccccc1NC(=O)CN(C)C(=O)c1cc(C2CC2)nn1-c1ccccc1`, the GFP signal change (wild-type ribosome) is -2.02% (inactive), the OD600 change was -16.5% and the RFP signal change was 3.78%.

As to `CCn1c(SCC(=O)Nc2nccs2)nnc1-c1ccco1`, the GFP signal change (wild-type ribosome) is 10.8% (inactive), the OD600 change is 0.14% and the RFP signal change is 0.233%.

For the molecule `C[C@@H]1CN([C@H](C)CO)C(=O)Cc2cc(NC(=O)C3CCCCC3)ccc2O[C@@H]1CN(C)Cc1ccc(C(F)(F)F)cc1`, the GFP signal change (wild-type ribosome) was -2.69% (inactive), the OD600 change is 1.55% and the RFP signal change was determined as 2.15%.

With `CC(=O)NC(c1ccccc1)c1nc(-c2ccccc2C)cs1` (stereo not drawn), the GFP signal change (wild-type ribosome) is 6.39% (inactive), the OD600 change worked out at 1.11% and the RFP signal change was determined as 0.505%.

For the molecule `CN1c2ccc([N+](=O)[O-])cc2C(C)(C)C12C=Cc1cc(C(=O)O)ccc1O2` (stereo not drawn), the GFP signal change (wild-type ribosome) was -34.2% (active), the OD600 change was determined as -21.4% and the RFP signal change came out at -10.7%.

As to `Cc1ccc(O)c(NC(=S)NC(=O)COc2ccc(Br)cc2)c1`, the GFP signal change (wild-type ribosome) is -23.6% (active), the OD600 change was -13.5% and the RFP signal change is 6.14%.

Regarding `COc1ccc(C#Cc2ccc([C@H]3[C@H]4CN(C(=O)c5cccnc5)CC(=O)N4[C@H]3CO)cc2)cc1`, the GFP signal change (wild-type ribosome) was 0.302% (inactive), the OD600 change is -5.28% and the RFP signal change is 2.11%.

With `CC1(C(=O)Nc2ccc3c(c2)OCCO3)CSCC(=O)N1CCOc1ccccc1` (stereo not drawn), the GFP signal change (wild-type ribosome) was -19.5% (active), the OD600 change is -13.7% and the RFP signal change was 6.62%.

In the case of `Cc1ccccc1-n1nc(SCC(=O)O)sc1=S`, the GFP signal change (wild-type ribosome) is -0.028% (inactive), the OD600 change is 2.15% and the RFP signal change is 5.05%.

As for `COc1cccc(CC(=O)N2CCN(C(=O)C(=O)c3cccc(C(F)(F)F)c3)CC2)c1`, the GFP signal change (wild-type ribosome) is -2.93% (inactive), the OD600 change was -8.1% and the RFP signal change is 7.12%.

For the molecule `O=C(NCCc1c[nH]c2ccccc12)c1cc2ccccc2oc1=O`, the GFP signal change (wild-type ribosome) was -5% (inactive), the OD600 change was 0.635% and the RFP signal change was -0.892%.

`CC(=O)N1[C@@H]2c3ccc(-c4ccccc4)c(=O)n3C[C@@H]2[C@@H](CO)[C@@H]1C(=O)NCc1ccccc1F`: the GFP signal change (wild-type ribosome) is 1.92% (inactive), the OD600 change amounted to 0.235% and the RFP signal change was 0.825%.

In the case of `O=C(CCCN1CCc2[nH]c3ccc(F)cc3c2C1)c1ccc(F)cc1`, the GFP signal change (wild-type ribosome) was -28.2% (active), the OD600 change was -21.9% and the RFP signal change amounted to 3.29%.

In the case of `COCC(=O)N1CC(=O)N2[C@@H](CO)[C@@H](c3ccc(C#CC(C)C)cc3)[C@@H]2C1`, the GFP signal change (wild-type ribosome) is -0.482% (inactive), the OD600 change amounted to 2.33% and the RFP signal change is -1.33%.

As to `Cc1[nH]c2ccccc2c1/C=C(/C#N)C(=O)NC(C)C`, the GFP signal change (wild-type ribosome) is -4.98% (inactive), the OD600 change is 5.32% and the RFP signal change was -3.18%.

Take `C[C@H](CO)N1C[C@H](C)[C@@H](CN(C)C(=O)Nc2cccc(F)c2)OCc2ccccc2-c2ccccc2C1=O`: the GFP signal change (wild-type ribosome) is -0.679% (inactive), the OD600 change is -1.43% and the RFP signal change amounted to 0.291%.

For the molecule `O=C(O)c1ccc(-n2nc(-c3ccccc3)c3ccccc3c2=O)cc1`, the GFP signal change (wild-type ribosome) is 2.07% (inactive), the OD600 change is -9.56% and the RFP signal change was determined as -1.61%.

Regarding `O=C(CSc1nc2ccccc2[nH]1)N/N=C/C=C\c1ccccc1[N+](=O)[O-]`, the GFP signal change (wild-type ribosome) is -28.1% (active), the OD600 change stood at 3.26% and the RFP signal change is 1.21%.

`CN(C)CCCN(C(=O)c1ccc(S(=O)(=O)N2CCCCCC2)cc1)c1nc2cc3c(cc2s1)OCCO3`: the GFP signal change (wild-type ribosome) was -30% (active), the OD600 change was -20.1% and the RFP signal change was 0.23%.

For `O=C(Cc1ccccc1)N1N=C(c2ccncc2)CC1(O)C(F)(F)F` (stereo not drawn), the GFP signal change (wild-type ribosome) was 7.85% (inactive), the OD600 change is -1.11% and the RFP signal change worked out at 2.05%.

Consider `COc1ccc(/C(C)=N/NC(=O)CCC(=O)Nc2ccc(Cl)cc2Cl)c(OC)c1`, for which the GFP signal change (wild-type ribosome) was -6.41% (inactive), the OD600 change is -4.28% and the RFP signal change was 3.43%.

Turning to `O=C(NCCS(=O)(=O)N1CCN(c2ccccc2)CC1)c1ccco1`, the GFP signal change (wild-type ribosome) is -1.63% (inactive), the OD600 change is -7.54% and the RFP signal change is -1.71%.

For `CO[C@@H]1CN(C)C(=O)c2ccc(NC(=O)Nc3cc(F)ccc3F)cc2OC[C@@H](C)N(C)C[C@@H]1C`, the GFP signal change (wild-type ribosome) is -5.36% (inactive), the OD600 change is -19.5% and the RFP signal change was 0.48%.

As for `Cc1ccc2c(N)c(C(=O)c3ccccc3)sc2n1`, the GFP signal change (wild-type ribosome) is -33.7% (active), the OD600 change was -0.632% and the RFP signal change came out at -10.4%.

`NC(=O)c1ccc(NC(=O)COC(=O)c2c3c(nc4ccccc24)/C(=C\c2ccc4c(c2)OCO4)CCC3)cc1`: the GFP signal change (wild-type ribosome) is 55.8% (inactive), the OD600 change was -19.8% and the RFP signal change is 1.2%.

Take `COc1cccc(C(=O)NNC(=O)/C=C/c2ccccc2)c1`: the GFP signal change (wild-type ribosome) is 6.18% (inactive), the OD600 change is 10.2% and the RFP signal change was 3%.

As for `COc1ccc2c3c(n(C)c2c1)[C@@H](CO)N(C(=O)c1cccnc1)CC31CCN(C(=O)c2cccnc2)CC1`, the GFP signal change (wild-type ribosome) was 2.76% (inactive), the OD600 change was 15.2% and the RFP signal change was -2.73%.

In the case of `COCCn1c(SCC(=O)Nc2ccc(F)cc2F)nc2c(c1=O)SCC2`, the GFP signal change (wild-type ribosome) was 0.103% (inactive), the OD600 change is -1.78% and the RFP signal change is -3.71%.

With `O=C(Nc1ccc(Cl)cc1)C1c2cccc[n+]2CC(=O)N1Cc1ccc2c(c1)OCO2` (stereo not drawn), the GFP signal change (wild-type ribosome) was 4.36% (inactive), the OD600 change turned out to be 0.665% and the RFP signal change turned out to be -2.94%.

With `C[C@H]1CN([C@@H](C)CO)C(=O)Cc2cc(NC(=O)NC3CCCCC3)ccc2O[C@@H]1CN(C)Cc1ccc(Oc2ccccc2)cc1`, the GFP signal change (wild-type ribosome) is 1.65% (inactive), the OD600 change is 0.966% and the RFP signal change came out at -0.931%.

As for `Cc1ccc(S(=O)(=O)NCCC(c2ccccc2)c2ccccc2)cc1C(=O)O`, the GFP signal change (wild-type ribosome) was -40.5% (active), the OD600 change stood at -24.2% and the RFP signal change is -13.9%.

For the molecule `Clc1ccc(Nc2ccc3ccccc3n2)cc1`, the GFP signal change (wild-type ribosome) was -54.6% (active), the OD600 change was -30% and the RFP signal change was -18%.

In the case of `CC(=O)Nc1ccc(C=Cc2ccc([N+](=O)[O-])cc2)cc1`, the GFP signal change (wild-type ribosome) is 2.45% (inactive), the OD600 change was 3.79% and the RFP signal change came to -1.71%.

For the molecule `COc1ccc(/C=C/C(=O)Nc2ccc(C34CC5CC(CC(O)(C5)C3)C4)cc2)cc1OC`, the GFP signal change (wild-type ribosome) is -3.43% (inactive), the OD600 change is -9.24% and the RFP signal change is 7.24%.

Regarding `C=CCOC(=O)N1CCC2CC1c1cc(-c3ccc(OC)cc3)ccc12` (stereo not drawn), the GFP signal change (wild-type ribosome) is 3.93% (inactive), the OD600 change worked out at 0.963% and the RFP signal change was determined as -4.99%.

Consider `C[C@H](NC(=O)N(C)C[C@@H]1OCc2ccccc2-c2ccccc2C(=O)N([C@H](C)CO)C[C@@H]1C)c1ccccc1`, for which the GFP signal change (wild-type ribosome) was -0.824% (inactive), the OD600 change is 6% and the RFP signal change is -2.69%.

`CC1CCCCC1NC(=O)COC(=O)Cc1ccc(Br)cc1` (stereo not drawn): the GFP signal change (wild-type ribosome) was -12.8% (inactive), the OD600 change is -7.61% and the RFP signal change worked out at 2.98%.

On to `Cc1cc2ccccn2c1C(=O)c1cccc(S(=O)(=O)N2CCOCC2)c1`, for which the GFP signal change (wild-type ribosome) is -23.1% (active), the OD600 change amounted to -17.5% and the RFP signal change was determined as 2.76%.
